# Source: PubChem (National Center for Advancing Translational Sciences (NCATS))
# An excerpt weighted towards active compounds, which were near 8.3% of everything screened.
# Lassa entry inh = blocks Lassa virus binding to or entry into cells. Lassa virus pseudotype entry inhibition, cell reporter. Potency, µM (series often up to 37.9 µM), inactives show top-dose activity change, negative = inhibition, usual class: inhibitors. 300,000 compounds, 1.2% hits. AID 540256; calls by dose curve; tested in HEK293 cells; further: potency means the concentration at half of the fitted maximal effect; nearly all actives have a fitted effect of over 50% in size
# HCMV inh = human cytomegalovirus inhibition | activity change, negative = inhibition, % at 57.5 µM | 410,000 compounds, 4.5% hits | AID 1259415 | HFF cells, HCMV-luciferase reporter, 72 h; hits give low values; in the data active means activity change below about -60%; inconclusive means no clear call, values can overlap the other calls; inactive means above about -39%
#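 Steps: HFFs plated, 16 h 37C; compounds added; HCMV-luciferase added to MOI 1 PFU/cell; 72 h 37C; OneGlo reagent, 5 min room temperature; luminescence read, normalized to controls.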
# Giardia FBPA inh = inhibitors of Giardia lamblia fructose-1,6-bisphosphate aldolase. A8B2U2. purified Giardia FBPA. Potency, µM (series often up to 59.6 µM), without a hit: at the top dose activity, negative = inhibition, most hits filed as inhibitors. AID 2451. 290,000 compounds, 0.71% hits; further: potency means the concentration at half of the fitted maximal effect; nearly all actives have a fitted effect of over 55% in size
# Target sequence (A8B2U2 whole entry, looked up): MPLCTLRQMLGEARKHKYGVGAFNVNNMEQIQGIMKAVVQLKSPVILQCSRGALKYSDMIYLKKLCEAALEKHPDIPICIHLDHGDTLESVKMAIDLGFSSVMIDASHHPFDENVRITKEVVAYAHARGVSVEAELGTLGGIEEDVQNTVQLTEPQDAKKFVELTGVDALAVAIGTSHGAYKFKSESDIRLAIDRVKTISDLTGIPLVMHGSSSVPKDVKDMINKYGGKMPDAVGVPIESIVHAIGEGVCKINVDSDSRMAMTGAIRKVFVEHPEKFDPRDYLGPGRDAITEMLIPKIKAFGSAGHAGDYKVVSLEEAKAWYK
#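 Giardia FBPA (40 nM reagent) was preincubated 10 min at RT with compound (up to 57.5 uM final), then substrate plus GAPDH/TPI/NAD/arsenate coupling system with diaphorase/resazurin was added; resorufin fluorescence (525/598 nm) was read after 20 min.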
# HCV inhibitor = HCV inhibition; Huh7.5.1 HCVcc-Cre infection, luciferase reporter, 44 h; Potency, µM (highest dose often 41.8 µM), inactives show top-dose activity change, negative = inhibition, most hits filed as inhibitors; 340,000 compounds, 3.4% hits; AID 651820; further: potency means the concentration at half of the fitted maximal effect
#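 Luciferase read-out (15 sec integration) after a 15 min room-temperature substrate step quantifies HCVcc-Cre infection. Cells, 1,000 per well, had compound added 4 h post-plating, then virus at ~0.5 moi, and were cultured 44 h.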
# FMDV inh = antivirals against foot and mouth disease virus | 410,000 compounds, 1.2% hits | AID 1159524 | Potency, µM (highest dose often 57.9 µM), for the others: at the highest dose activity change, negative = inhibition, hits mostly inhibitors | FMDV antiviral cell-based qHTS; calls by dose curve; tested in HEK293T cells; further: read-out not given here; potency means the concentration at half of the fitted maximal effect; nearly all actives have a fitted effect of over 45% in size
# Marburg entry inh = Marburg virus entry inhibition; AID 540276; 300,000 compounds, 1.8% hits; Potency, µM (doses to about 37.8 µM), without a hit: at the top dose activity change, negative = inhibition, hits mostly inhibitors; Marburg virus pseudotyped entry inhibition, cell reporter; calls by dose curve; tested in HEK293 cells; further: potency means the concentration at half of the fitted maximal effect
# Active calls of the source: *; ? = inconclusive; · = no result shown; + = active, no number; [ ] = remark or other dose. Unless noted, the call rests on the fitted dose curve; in most records, active means well fitted curve in the direction sought with a large enough effect; inconclusive means small, poorly fitted or top-dose-only effect, or another doubt; inactive means no such curve, though single readings can be large; an effect the other way counts as inactive or inconclusive. On the % scale 0 is the no-effect control and ±100 the full control effect.
SMILES,Lassa entry inh,HCMV inh,Giardia FBPA inh,HCV inhibitor,FMDV inh,Marburg entry inh
CCOC(=O)CNC(=O)C(Cc1ccccc1)NC(=O)OCc1ccccc1 (centres undefined),·,-3,3%,3%,-22%,·
CCOC(=O)c1cnc(SCc2nc(N)nc(Nc3ccc(F)cc3)n2)nc1N,?,-96*,-6%,?,?,?
CCCCC/C=C\C/C=C\C/C=C\CCCCCCC(=O)NCC(=O)O,·,·,7%,·,·,·
Cc1ccc(N=c2oc3cc(O)ccc3cc2C(N)=O)cc1,?,-80*,6%,11µM*,-2%,?
CC(=O)c1c(C)[nH]c(C(=O)OCC(=O)Nc2ccc(C)cc2[N+](=O)[O-])c1C,3%,?,-3%,2.8µM*,5µM*,?
Cc1ncc(CO)c(CNc2ccc(Oc3ccccc3)cc2)c1O,?,-70*,1%,11µM*,-26%,-26%[46.1 µM]
Cc1nc2scc(-c3ccc(C(C)C)cc3)c2c(=O)n1N,12%,-62*,-3%,-18%,?,?
CCc1cccc(NC(=O)Cn2c(-c3ccc(F)cc3)cc(C(C)=O)c2C)c1,-12%[46.1 µM],?,·,·,-11%,·
COC(=O)c1ccc(Cn2nc(-c3ccc(C)cc3)ccc2=O)cc1,25%[46.1 µM],-7,-4%,-3%,-22%,17%[46.1 µM]
COc1ccc(C(=O)Nc2cccc(S(=O)(=O)N(C)C)c2)cc1S(=O)(=O)N1CCOCC1,·,1,·,?,-23%,·
Cc1ccc(S(=O)(=O)NCc2ccc(N3CCN(C(=O)OC(C)(C)C)CC3)cc2)cc1,-15%[46.1 µM],-68*,3%,?,28µM*,-13%[46.1 µM]
CCSc1nc2c(c(=O)[nH]c(=O)n2C)n1Cc1ccc(Cl)cc1,3%,-21,2%,-9%,?,?
O=C(c1cc2ccc3cccnc3c2[nH]1)N1CCCCC1,5%[46.1 µM],-67*,·,·,-49%,·
COc1ccc(NC(=O)c2ccc(Cc3ccc(C)cc3)o2)cc1,?,11,3%,?,-26%,?
Nc1ncn(C2O[C@H](CO)[C@@H](O)[C@H]2O)c(=O)n1 (some centres undefined),·,·,·,7%,·,·
CCc1nc2ccccc2c(C(=O)OCC(=O)Nc2ccc(NC(C)=O)cc2)c1C,·,?,·,?,32µM*,·
O=C(C1CCC(Cn2c(=S)[nH]c3ccccc3c2=O)CC1)N1CCN(c2ccccn2)CC1 (centres undefined),?,-91*,0%,13µM*,22µM*,-7%[46.1 µM]
CCOc1ccccc1NS(=O)(=O)c1ccc(-c2cnc(C3CC3)o2)cc1,?,+,·,?,?,·
C/C(=N/NC(=O)c1cnccn1)c1cccs1,-1%,46,-2%,16%,7%,?
CCOCCCNCc1ccc(OC)c(OC)c1,-12%,36,?,12%,-9%,0%[46.1 µM]
O=C(NCCc1ccccc1)c1cccc(Br)n1,·,·,0%[89.2 µM],·,·,·
Cc1cc(NC(=O)c2cc(-c3ccccc3C)nc3ccccc23)no1,-21%,-74*,-6%,-6%,-9%,-28%
CC(=O)N/C(N)=N/c1nc2cc(C)ccc2o1,·,22,-9%,20%,51%,·
CO/C1=C\C(C)=C\[C@@H](C)[C@@H](O)[C@@H](C)C/C(C)=C/C=C/[C@H](OC)[C@@H]([C@@H](C)[C@@H](O)[C@H](C)[C@@]2(O)C[C@@H](O)[C@H](C)C(C(C)C)O2)OC1=O (some centres undefined),·,·,-21%,·,·,·
